According to PubChem BioAssay:
Measured potencies and affinities stand elsewhere. Records with an inconclusive call do not appear. Activity calls are given as the source filed them. Unless noted, the rule behind the calls is not given here.

Experiments:
[1] = RMG-1 ovarian cancer cell viability loss – cherry-pick, dose response (AID 687029;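 active = signal drop whose fitted half-maximal concentration is at most twice the top valid dose, in every test run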;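 note: cells exposed to compound for 96 hours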)
[2] = IOSE-T80 viability loss, PAX8-independent line – cell-based, cherry-pick, selectivity assay for PAX8 inhibitor project, dose response (AID 687032;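 active = fitted half-maximal concentration for viability loss no higher than twice the top valid dose, in every repeat run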;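 note: cells exposed to compound for 96 h before reading; 0% = neutral control wells and -100% = 2 µM mitoxantrone kill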)
[3] = CMV-driven luciferase expression suppression in HEK293 – cell-based, luminescence, dry powder, counter-screen for Pax8 inhibitor project, dose response (AID 743020;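 active = signal-lowering compounds whose fitted half-maximal concentration is at or below twice the top tested dose in every run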;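 note: HEK293 cells stably expressing the CMV luciferase reporter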)
[4] = general cell-killing toxicity readout – plate reader, dry powder samples, cytotoxicity control for PAX8 inhibitor project, dose response (AID 743021)
[5] = toxicity toward immortalized ovarian surface epithelium – cell-based, plate reader, dry powder samples, cytotoxicity control for PAX8 inhibitor project, dose response (AID 743045);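 note: 0% = neutral control median and -100% = positive control median; more negative values mean more cell killing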
[6] = A2780 cell killing – plate reader, dry powder samples, cytotoxicity control, dose response (AID 743046);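 note: 0% = neutral control wells and -100% = cytotoxic reference compound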
[7] = OVCAR8 cell viability loss – plate reader, dry powder samples, PAX8 project, dose response (AID 743197)
[8] = IGROV1 cell killing – plate reader, dry powder samples, PAX8 inhibitor project, dose response (AID 743043);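 note: more negative means fewer viable cells or more cytotoxicity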
[9] = OVCAR-3 cell viability loss – plate reader, dry powder samples, PAX8 inhibitor project, dose response (AID 743044); details: max activity: at 35 µM, hits give low values unless noted

Measured: max activity

C[C@@H]1CCCCO[C@@H](CN(C)Cc2ccc(C(F)(F)F)cc2)[C@H](C)CN([C@@H](C)CO)C(=O)c2cc(NC(=O)Cc3ccccc3)ccc2O1
not listed: [7] | [8] | [9]
inactive: all other assays above

O=C(NC1CCCCC1)N1C[C@@H]2N[C@H](C1)C2c1ccc(-c2ccc(F)cc2)cc1 (stereo partly drawn)
inactive: [1] | [2] | [3] | [4] | [6]

COc1cccc2sc(N(CCCN(C)C)C(=O)CCS(=O)(=O)c3ccccc3)nc12
not listed: [7] | [8] | [9]
inactive: all other assays above

COc1ccccc1NC(=O)N1CCCCN2[C@@H](CO)[C@@H](c3ccc(-c4cccc(C)c4)cc3)[C@@H]2C1
inactive: [1] | [2] | [3] | [4] | [6]

C[C@H]1CCCCO[C@@H](CN(C)Cc2ccc(C(F)(F)F)cc2)[C@@H](C)CN([C@@H](C)CO)C(=O)c2cc(NS(=O)(=O)c3ccccc3)ccc2O1
not listed: [7] | [8] | [9]
inactive: all other assays above

C[C@H]1CCCCO[C@@H](CN(C)Cc2ccc(C(F)(F)F)cc2)[C@@H](C)CN([C@@H](C)CO)C(=O)c2cc(NS(=O)(=O)c3ccc(F)cc3)ccc2O1
not listed: [7] | [8] | [9]
inactive: all other assays above

C[C@H](CO)N1C[C@H](C)[C@H](CN(C)Cc2ccc(C(F)(F)F)cc2)OCCCC[C@H](C)Oc2ccc(NC(=O)Nc3ccc4c(c3)OCO4)cc2C1=O
not listed: [8] | [9]
inactive: all other assays above

O=C(Nc1cccc(F)c1)N1CCCCN2[C@@H](CO)[C@@H](c3ccc(-c4ccccc4F)cc3)[C@@H]2C1
not listed: [8] | [9]
inactive: all other assays above

COc1cccc(S(=O)(=O)Nc2ccc3c(c2)[C@@H]2C[C@@H](CC(=O)NCc4ccc(Cl)cc4)O[C@@H](CO)[C@@H]2O3)c1
not listed: [8] | [9]
inactive: all other assays above

O=C(c1cc(-c2cccs2)on1)N1CCN(C(c2ccccc2)c2ccccc2)CC1
not listed: [7] | [8] | [9]
inactive: all other assays above

C[C@@H]1CN([C@H](C)CO)C(=O)c2cc(NC(=O)Nc3ccc(C(F)(F)F)cc3)ccc2O[C@@H](C)CCCCO[C@H]1CN(C)C(=O)c1ccccc1
inactive: [1] | [2] | [3] | [4] | [6]

COc1ccccc1S(=O)(=O)N(C)C[C@H]1Oc2cc(C#CCC3CCCC3)ccc2S(=O)(=O)N([C@@H](C)CO)C[C@@H]1C
not listed: [6] | [8] | [9]
inactive: all other assays above

COc1cccc(-c2ccc3c(c2)[C@@H]2[C@@H](CCN2S(=O)(=O)c2ccccc2OC)[C@H](CO)N3C)c1
not listed: [7] | [8] | [9]
inactive: all other assays above

Cc1ccc(S(=O)(=O)N(C)C[C@H]2Oc3cc(C#Cc4ccncc4)ccc3S(=O)(=O)N([C@@H](C)CO)C[C@H]2C)cc1
inactive: [1] | [2] | [3] | [4] | [6]

O=C1CN(S(=O)(=O)Cc2ccccc2)C[C@@H]2[C@H](c3ccc(C#Cc4ccc(F)cc4)cc3)[C@H](CO)N12
not listed: [6] | [8] | [9]
inactive: all other assays above

O=C(Nc1ccccc1F)N1CCCCN2[C@@H](CO)[C@@H](c3ccc(/C=C/c4ccccc4)cc3)[C@@H]2C1
not listed: [8] | [9]
inactive: all other assays above

COc1cccc(S(=O)(=O)N2CC[C@@H]3[C@@H](CO)Nc4ccc(-c5ccccc5OC)cc4[C@@H]32)c1
inactive: [1] | [2] | [3] | [4] | [6]

C[C@H](CO)N1C[C@H](C)[C@@H](CN(C)Cc2ccccc2)Oc2ccc(NC(=O)Nc3ccc(C(F)(F)F)cc3)cc2CC1=O
not listed: [8] | [9]
inactive: all other assays above

C[C@@H]1CCCCO[C@@H](CN(C)Cc2ccc(C(F)(F)F)cc2)[C@H](C)CN([C@@H](C)CO)C(=O)c2cc(NC(=O)NC3CCCCC3)ccc2O1
not listed: [7] | [8] | [9]
inactive: all other assays above

O=C(Nc1ccc(C(F)(F)F)cc1)N1C[C@@H]2N[C@H](C1)C2c1ccc(/C=C/c2ccccc2)cc1 (stereo partly drawn)
not listed: [6] | [8] | [9]
inactive: all other assays above

Cc1cccc(S(=O)(=O)N2CCCCN3[C@H](CO)[C@H](c4ccc(C#CC(C)C)cc4)[C@H]3C2)c1
inactive: [1] | [2] | [3] | [4] | [6]

O=C(c1ccccc1F)N1CC(=O)N2[C@@H](CO)[C@@H](c3ccc(C#Cc4ccc(F)cc4)cc3)[C@@H]2C1
not listed: [7] | [8] | [9]
inactive: all other assays above

Cc1ccc(S(=O)(=O)Nc2ccc3c(c2)CC(=O)N([C@@H](C)CO)C[C@@H](C)[C@H](CN(C)Cc2ccc(Cl)c(Cl)c2)O3)cc1
not listed: [8] | [9]
inactive: all other assays above

C[C@@H]1CN([C@@H](C)CO)C(=O)Cc2cc(NC(=O)CCC(F)(F)F)ccc2O[C@H]1CN(C)Cc1ccc(Oc2ccccc2)cc1
not listed: [8] | [9]
inactive: all other assays above

OC[C@@H]1[C@H](c2ccc(-c3ccc(F)cc3)cc2)[C@@H]2CN(CCC(F)(F)F)CCCCN12
not listed: [7] | [8] | [9]
inactive: all other assays above

Cc1ccc(S(=O)(=O)Nc2ccc3c(c2)C(=O)N([C@H](C)CO)C[C@@H](C)[C@@H](CN(C)Cc2ccc(C(F)(F)F)cc2)OCCCC[C@@H](C)O3)cc1
inactive: [1] | [2] | [3] | [4] | [6]

C[C@@H]1CN([C@@H](C)CO)C(=O)Cc2cc(NC(=O)Nc3ccc4c(c3)OCO4)ccc2O[C@H]1CN(C)CC1CCCCC1
not listed: [8] | [9]
inactive: all other assays above

COc1ccc(S(=O)(=O)N(C)C[C@H]2Oc3c(NC(=O)Nc4ccc(C(F)(F)F)cc4)cccc3C(=O)N([C@@H](C)CO)C[C@H]2C)cc1
not listed: [4] | [9]
inactive: all other assays above

C[C@@H]1CN([C@@H](C)CO)C(=O)c2cc(NC(=O)Nc3ccc(F)cc3)ccc2O[C@@H](C)CCCCO[C@H]1CN(C)Cc1ccc(C(F)(F)F)cc1
inactive: [1] | [2] | [3] | [8] | [5]

C[C@H](O)C#Cc1ccc2c(c1)O[C@@H](CN(C)Cc1ccc(-c3ccccc3)cc1)[C@@H](C)CN([C@H](C)CO)S2(=O)=O
inactive: [1] | [2] | [3] | [8] | [9] -11.2% | [5] | [6]

CCCC#Cc1ccc([C@H]2[C@@H](CO)N(C(=O)C3CCCCC3)[C@H]2C#N)cc1
not listed: [4] | [9]
inactive: all other assays above

Cc1ccccc1-c1ccc2c(c1)O[C@H](CN(C)C(=O)Nc1ccc(C(F)(F)F)cc1)[C@H](C)CN([C@@H](C)CO)S2(=O)=O
not listed: [4] | [6] | [9]
inactive: all other assays above

C[C@H](CO)N1C[C@H](C)[C@H](CN(C)S(=O)(=O)c2ccc(Cl)cc2)Oc2c(NC(=O)Nc3ccc(F)cc3)cccc2C1=O
not listed: [4] | [7] | [9]
inactive: all other assays above

C[C@@H]1CN([C@H](C)CO)C(=O)CCCn2nncc2CO[C@H]1CN(C)Cc1ccc(Oc2ccccc2)cc1
inactive: [1] | [2] | [3] | [8] | [9] 10.8% [at 4.2 µM, hits give low values] | [5] | [6] | [7]

C[C@H](CO)N1C[C@H](C)[C@H](CN(C)C(=O)[C@H](Cc2ccccc2)N(C)C)OCc2ccccc2-c2c(n(C)c3ccccc23)C1=O
not listed: [4] | [6] | [9]
inactive: all other assays above

COc1cccc(C#Cc2ccc([C@@H]3[C@@H](C#N)N(C(=O)C4CCCCC4)[C@H]3CO)cc2)c1
inactive: [1] | [2] | [3] | [8] | [9] 22.8% [at 1 µM, hits give low values] | [5] | [6]

C[C@H](CO)N1C[C@H](C)[C@@H](CN(C)Cc2ccc(C(F)(F)F)cc2)Oc2ccc(NS(=O)(=O)c3ccccc3)cc2CC1=O
inactive: [1] | [2] | [3] | [8] | [5]

CC(C)CC#Cc1ccc2c(c1)O[C@H](CN(C)S(=O)(=O)c1ccc(F)cc1)[C@H](C)CN([C@H](C)CO)S2(=O)=O
not listed: [4] | [7] | [9]
inactive: all other assays above

COc1ccccc1C#Cc1ccc2c(c1)O[C@H](CN(C)Cc1ccncc1)[C@@H](C)CN([C@@H](C)CO)S2(=O)=O
not listed: [4] | [9]
inactive: all other assays above

CCCNC(=O)Nc1ccc2c(c1)OC[C@@H](C)N(Cc1ccc(-c3ccccn3)cc1)C[C@@H](C)[C@H](OC)CN(C)C2=O
inactive: [1] | [2] | [3] | [8] | [9] 19.6% [at 1 µM, hits give low values] | [5] | [6] | [7]
